aSyn UTR act: Activators working through SNCA 5'UTR binding (MLPCN); activity score, % (tested at 7.5 µM), hits read low; AID 1814; 300,000 compounds, 7.1% hits; alpha-synuclein 5'UTR reporter, activators screen; in the data active = activity score below about -60%
Large screens that a line does not name were inactive. Only a sample is shown.

Cc1nc(NC(=O)C23CC4CC(CC(C4)C2)C3)sc1Cc1ccc2c(c1)OCO2	aSyn UTR act -184
COc1ccc2[nH]c3c(NCCCOC(C)C)ncnc3c2c1	aSyn UTR act -138
O=C(Nc1nnc(SCc2ccccc2)s1)c1cc2c(s1)CCCC2	aSyn UTR act -80.0
COc1ccc(N/C(C)=C/C(=O)c2ccccc2)cc1	aSyn UTR act -150.9
Cc1ccc2nc(-c3ccc(NC(=S)NC4CC(C)(C)NC(C)(C)C4)cc3)sc2c1	none
COc1cccc(NC(=O)/C=C/c2ccc([N+](=O)[O-])cc2)c1	aSyn UTR act -84
COc1cccc(C2N=C(c3ccccc3C)NO2)c1OC (stereo not drawn)	aSyn UTR act -80
CSc1nc(N)nc(SCC(=O)c2ccc(C)cc2)c1C#N	aSyn UTR act -113
O=C1CCCCC1Sc1nnc(Nc2ccccc2)s1 (stereo not drawn)	aSyn UTR act -127
CC(=O)c1ccc(NC(=O)/C(Cl)=C/c2ccccc2)cc1	aSyn UTR act -175
COc1ccc(-c2nnc(-c3ccc(N)cc3)o2)cc1	aSyn UTR act -113
O=C(N=C1SCC(=O)N1c1ccccc1Cl)c1ccco1	aSyn UTR act -174
COC(=O)c1cc(Br)ccc1-c1ccc(/C=N/n2nnnc2N)o1	none
O=C(Nc1ccc2oc(-c3ccccc3F)nc2c1)c1ccc([N+](=O)[O-])o1	aSyn UTR act -142
COc1cccc(COc2ccc3ccc(=O)oc3c2)c1	aSyn UTR act -139.3
O=C(Nc1nc(-c2ccccc2)cs1)c1ccccc1NS(=O)(=O)c1ccc(F)cc1	none
O=C(Nc1cccc(-c2nc3ccccc3s2)c1)C1=COCCO1	aSyn UTR act -81.5
COc1ccccc1N1CCN(Cc2cc(Br)c(O)c3ncccc23)CC1	none
COC(=O)CN1C(=O)S/C(=C/c2cc(C)n(C)c2C)C1=O	aSyn UTR act -167
O=C(Nc1ccc(NC(=O)C2CC2)cc1)c1ccco1	aSyn UTR act -92
Cc1cccc(-n2ncc3c(N(C)C4CCCCC4)ncnc32)c1	none
CCCCCCC(=O)Nc1ccc(Cl)cn1	aSyn UTR act -88
O=C(Nc1ccc(Cl)cc1Cl)c1ccc2c(=O)n3c(nc2c1)CCC3	aSyn UTR act -159
O=C(Nc1ccc2c(c1)OCO2)C(=O)c1c[nH]c2ccccc12	aSyn UTR act -72
CC(=O)Oc1ccccc1/C=C/c1ccc2ccccc2[n+]1C	aSyn UTR act -62.5
Nc1nc(N)nc(-c2ccc(Cl)cc2)n1	aSyn UTR act -112
Cc1nc2nc(-c3cccnc3)nn2c(C)c1Cl	aSyn UTR act -74
Cc1ccc(NC(=S)N2CCn3cccc3C2c2cccnc2)cc1 (stereo not drawn)	aSyn UTR act -93.3
O=C(CCCC(=O)N1CCN(c2ccccc2F)CC1)c1ccccc1	aSyn UTR act -76
Cc1cc(C(F)(F)F)c(C#N)c(SCC(=O)Nc2nc3cc(Br)ccc3s2)n1	aSyn UTR act -176.1
COc1ccc(S(=O)(=O)N2CCN(C(=O)c3ccc([N+](=O)[O-])o3)CC2)cc1	aSyn UTR act -78.2
O=C(Nc1ccc2ccccc2n1)C1CCCCC1	aSyn UTR act -144
c1ccc(C[n+]2csc3ccccc32)cc1	aSyn UTR act -71
Cc1ccc(NC(=O)c2ccc3c(=O)n4c(nc3c2)CCCCC4)nc1	aSyn UTR act -72
Cc1sc(NC(=O)c2cccs2)c(C(N)=O)c1C	aSyn UTR act -255
O=[N+]([O-])c1ccccc1/C=N/OCc1ccccc1	aSyn UTR act -167
Cc1ccc(Nc2cccccc2=O)cc1	aSyn UTR act -100.9
NC(=O)c1c(NC(=O)c2ccc([N+](=O)[O-])o2)sc2c1CCCC2	none
Cc1onc(-c2c(Cl)cccc2Cl)c1C(=O)N/N=C(\N)COc1ccc(Cl)cc1	none
CC(C)c1ccc(-c2nc3ccccc3s2)cc1	none
Cc1ccc(NC(=S)NNC(=O)c2ccccc2OC(F)F)cc1	aSyn UTR act -87
COc1ccc(N/C(C)=C/C(=S)Nc2ccccc2)cc1	aSyn UTR act -74.6
CC(C)Oc1ccc(Nc2ncnc3ccccc23)cc1	aSyn UTR act -136.0
Cc1ccc(C)c(NC(=O)c2ccccc2O)c1	aSyn UTR act -96
CN(Cc1ccc(F)cc1)C(=O)CCc1nnc(-c2ccccc2)o1	aSyn UTR act -91
Clc1cccc(CSc2ncn(-c3ccccc3)n2)c1	aSyn UTR act -67
COc1ccc(C(=O)Nc2scc(-c3ccc(Cl)cc3Cl)c2C(N)=O)cc1	aSyn UTR act -236.8
O=C(CSc1n[nH]c(-c2ccccc2O)n1)N1CCOCC1	aSyn UTR act -70
COc1ccc(-n2cc(-c3ccccc3)nc2SC)cc1	aSyn UTR act -121
O=C(CSc1nc2ccccc2[nH]1)c1ccccc1F	aSyn UTR act -162
O=C1NC(=S)N/C1=C/C=C/c1ccccc1	aSyn UTR act -92
O=C(Nc1ccncc1)c1ccc2c(c1)OCCO2	aSyn UTR act -68
N/C(=N\OC(=O)Cc1ccc(-c2ccccc2)cc1)c1ccccn1	aSyn UTR act -66
CN1CCc2c(sc(/N=C/c3c[nH]c4ccccc34)c2C#N)C1	aSyn UTR act -68
O=C(Nc1nc2cc3c(cc2s1)OCO3)C1CC1	aSyn UTR act -160.6
c1ccc(-n2ncc3c(NCc4cccnc4)ncnc32)cc1	aSyn UTR act -114
O=C(CSc1nc2ccccc2[nH]1)N1CCCCC1	aSyn UTR act -136
CCOc1ccc(N/C=C/C(=O)c2ccc3ccccc3c2)c([N+](=O)[O-])c1	aSyn UTR act -159
CCOc1ccc(C(=O)c2cc([N+](=O)[O-])ccc2N2CCOCC2)cc1	none
CCn1c(SCc2nc3ccccc3s2)nnc1-c1cccs1	aSyn UTR act -160
O=C(Nc1ccc2c(c1)OCCO2)N1CCN(c2ccc(F)cc2)CC1	aSyn UTR act -88
Cc1cc(/C=c2\sc3nc4ccccc4n3c2=O)c(C)n1-c1ccc(C(=O)O)cc1	aSyn UTR act -61.8
O=C(/C=C/c1ccc(-c2ccccc2)o1)c1ccccc1	aSyn UTR act -66
CC(C)c1ccc2nc(SCC(=O)NCC3CCCO3)c(C#N)cc2c1 (stereo not drawn)	aSyn UTR act -143
O=c1cc(-c2ccc(F)cc2)oc2ccccc12	aSyn UTR act -96.9
Cc1cccc(OCC(=O)Nc2ccc(NC(=O)c3ccco3)cc2)c1	aSyn UTR act -67
O=C(Nc1ccc(-c2noc(CCc3ccccc3)n2)cc1)c1ccco1	aSyn UTR act -115
CCc1ccc(/C(C)=N\Nc2ccc([N+](=O)[O-])cc2)cc1	aSyn UTR act -137.3
Cc1ccc(Nc2nnc(SCC(=O)Nc3cccnc3Cl)s2)cc1C	aSyn UTR act -108.9
C/C=C/c1ccc(OCCOc2cc(C=O)ccc2OC)c(OC)c1	aSyn UTR act -105
CC(=O)Nc1cccc(C(=O)/C=C/c2ccc(/C=C/C(=O)c3cccc(NC(C)=O)c3)cc2)c1	aSyn UTR act -129
S=C(Nc1cccnc1)Nc1cccc2cnccc12	none
Cc1cnc(C(=O)Nc2ccc3c(c2)CCC3)cn1	aSyn UTR act -136.5
Cc1ccc(NC(=O)CCc2c(C)nn(-c3ccc(N4CCCCC4)nn3)c2C)cc1	aSyn UTR act -107
Nc1c(-c2cccc([N+](=O)[O-])c2)nc2ccccn12	aSyn UTR act -83
O=C(NC(=S)Nc1cc([N+](=O)[O-])ccc1Cl)c1ccccc1	aSyn UTR act -85.3
O=C(c1cnn2c1NC(c1ccco1)CC2C(F)(F)F)N1CCN(c2cccc(Cl)c2)CC1 (stereo not drawn)	aSyn UTR act -70.7
CCC(Sc1nncn1C)C(=O)Nc1nnc(-c2ccccc2Cl)s1 (stereo not drawn)	aSyn UTR act -64
CC(=O)N/N=C(/C)c1ccc(NC(=O)c2csc(C)c2C)cc1	aSyn UTR act -113
